LASV entry inh: qHTS for Inhibitors of binding or entry into cells for Lassa Virus | 1.2% of 300,000 active | Potency, µM (highest dose often 37.9 µM), usual class: inhibitors | Lassa virus pseudotype entry inhibition, cell reporter | AID 540256, 2011; calls by dose curve; tested in HEK293 cells; further: nearly all actives have a fitted effect of over 50% in size
Shiga toxin inh: A qHTS for Small Molecule Inhibitors of Shiga Toxin; Vero cells, Shiga toxin protein synthesis inhibition reporter; inhibition, % at 38.7 µM; 9.2% of 290,000 active; AID 2315, 2010; in the data active means inhibition mostly above about 28%, no sharp cut-off; inactive means mostly below about 43%
MARV entry inh: qHTS for inhibitors of binding or entry into cells for Marburg Virus; Potency, µM (series often up to 37.8 µM), actives largely listed as inhibitors; 1.8% of 300,000 active; Marburg virus pseudotyped entry inhibition, cell reporter; calls by dose curve; tested in HEK293 cells
CHX counter: Cycloheximide Counterscreen for Small Molecule Inhibitors of Shiga Toxin | cell reporter, cycloheximide protein synthesis inhibition counterscreen | max response, % | 12% of 300,000 active; in the data active means max response mostly above about 13%, no sharp cut-off; inactive means mostly below about 14%; further: read at 38.3 µM for the half of the compounds with a filed dose
Vaccinia mCherry: qHTS for Stage-Specific Inhibitors of Vaccinia Orthopoxvirus: mCherry Reporter Primary qHTS. Vaccinia virus mCherry reporter infection, fluorescence. Potency, µM (titrated, usually from 36.5 µM), actives largely listed as inhibitors. 0.63% of 310,000 active; calls by dose curve; tested in A549 cells; further: nearly all actives have a fitted effect of over 35% in size
Vaccinia Venus: qHTS for Stage-Specific Inhibitors of Vaccinia Orthopoxvirus: Venus Reporter Primary qHTS | Vaccinia virus Venus reporter expression, fluorescence | Potency, µM (titrated, usually from 36.5 µM), usual class: inhibitors | 0.46% of 330,000 active | AID 720580, 2013; calls by dose curve; tested in A549 cells; further: nearly all actives have a fitted effect of over 30% in size
A number is an active result; . = inactive; ? = inconclusive; / = no result shown; + = active, no number; [ ] = another dose, or the depositor's remark. Shown is part of a subset that was picked to be rich in hits.

SMILES	LASV entry inh	Shiga toxin inh	MARV entry inh	CHX counter	Vaccinia mCherry	Vaccinia Venus
Nn1c(=O)[nH]c2c([nH]c3ccccc32)c1=O	.	.	.	.	.	.
CCCCc1nn2c(=O)cc(COC(=O)c3cccc(OC)c3)nc2s1	.	/	/	/	.	.
COc1ccc(OC(=O)Cc2cccc3ccccc23)cc1	/	.	/	.	/	/
Cc1cc(NC(=O)c2ccccc2Cl)no1	?	+	.	54.2	/	.
C/C(=N\NC(=O)c1ccccc1O)C1CC1	.	66	.	.	?	.
O=S(=O)(c1ccccc1C(F)(F)F)N1CCN(c2nc(-c3cccs3)nc3ccccc23)CC1	/	/	/	/	.	.
CN(C(=S)NC(=O)c1ccccc1)C1CCCCC1	/	33.8	/	14.6	/	/
CC(=O)Oc1c(S(=O)(=O)c2ccc(C)cc2)c(C)nn1C(C)(C)C	?	.	?	.	?	?
O=c1c(-c2ccc(O)cc2)coc2cc(OC3OC(CO)C(O)C(O)C3O)ccc12 (stereo not given)	.	43	.	20	.	.
Cn1nnc(NC(=O)c2ccccc2F)n1	.	.	.	.	/	.
C=CCn1c(NCc2ccccc2O)nc2ccccc21	.	/	.	21.5	.	.
CCCCCc1ccc(OCCOCCn2c[n+](C)c3ccccc32)c(CCCCC)c1	/	.	/	.	15.8µM	11.2µM
O=c1c2[nH]c3ccc(F)cc3c2nc2n1CCCS2	.	54.1	.	25.4	.	.
CC(C)COc1ccc(C(=O)N/C(=C/c2cccc([N+](=O)[O-])c2)C(=O)O)cc1	/	.	/	.	/	/
COc1ccc(NC(=O)c2ccco2)c(OC)c1	?	74.2	.	41.8	/	.
CN(CC(=O)Nc1ccc(F)c(F)c1)S(=O)(=O)c1cccs1	.	.	.	.	.	.
COCCN=C1Sc2nc3ccc(C)cc3cc2CN1Cc1ccco1	.	114	.	52	.	.
COc1cc(/C=C/C(=O)c2ccc(Cl)s2)cc(OC)c1O	?	.	?	.	/	/
COc1ccc(C)cc1N=Nc1ccc(O)c2ncccc12	/	.	/	.	/	/
O=C(COc1ccc(F)cc1Cl)Nc1ccccc1C(=O)N1CCCCC1	.	/	.	/	.	.
CCOc1ccc2nc(N3CCC(C(=O)N4CCN(c5ncccn5)CC4)CC3)sc2c1	/	.	/	26	.	?
NC(N)=N/N=C/c1cn(-c2ccccc2)nc1-c1cccs1	?	.	23.1µM	.	/	/
O=C(CNC(=O)c1ccccc1O)N/N=C/c1cc(Br)ccc1OC(=O)/C=C/c1ccco1	5.6µM	.	?	.	?	.
CCOc1ccc(CNC(=O)c2cccn2-c2nnc(N3CCCCC3)s2)cc1OC	.	/	/	/	.	.
O=C(NN1CCOCC1)c1cn(-c2ccccc2)nc1-c1cccs1	/	.	/	.	.	.
SMILES	LASV entry inh	Shiga toxin inh	MARV entry inh	CHX counter	Vaccinia mCherry	Vaccinia Venus
c1ccc2sc(N3CCOCC3)nc2c1	.	.	.	44	/	/
COc1ccc(C(=O)Nc2nnc(CCc3ccccc3)s2)c(OC)c1	/	.	/	.	/	/
Cc1cc(C)c(NC(=O)CN(C)S(=O)(=O)c2ccc3c(c2)c(=O)n(C)c(=O)n3C)c(C)c1	.	/	.	/	.	.
CC1(C(=O)Nc2cnc3ccccc3c2)CCN1CCOc1ccccc1 (stereo not given)	/	/	/	/	.	.
COc1cccc(/C=N/NC(=O)c2ccc(-c3ccccc3)cc2)c1O	5.62µM	.	3.16µM	.	4.47µM	?
CCOc1ccc(NS(=O)(=O)N(C)C)cc1	.	.	.	.	.	.
Cc1ccc(C)c(Nc2ccc(C(=O)NCCc3ccccc3)cn2)c1	.	.	.	22	.	.
O=[N+]([O-])c1ccc(N2CCCCC2)s1	.	.	.	18	.	.
C=CC(C)(C)c1c2occc2c(O)c2ccc(=O)oc12	/	/	/	/	.	.
Cc1ccc(/C=N/NC(=O)c2ccoc2C)o1	.	117	?	44	.	.
COc1ccc(N2CCN(S(=O)(=O)c3ccc4c(c3)CCCN4C(C)=O)CC2)cc1	.	/	/	/	.	.
O=C(O)c1cc(OCc2ccccc2)cc(OCc2ccccc2)c1	.	.	.	.	.	.
Cc1ccc(C(=O)Nc2cccnc2)cc1S(=O)(=O)N1CCCC1	.	.	.	20	.	.
Cc1ccc(S(=O)(=O)c2c(C)nn(C(C)(C)C)c2OC(=O)c2ccco2)cc1	11µM	.	?	.	/	?
O=C(Nc1ccc2c(c1)OCO2)N1CCN(c2ccc(F)cc2)CC1	.	.	?	18.6	.	.
Cc1ccc(-c2csc(NC(=O)c3ccc(-c4ccccc4)cc3)n2)o1	/	96	/	48	?	.
Cc1ccc2ccccc2[n+]1CCCCI	/	/	/	/	.	.
Cc1c(C)c2ccc(OCC(=O)Nc3cccnc3)c(C)c2oc1=O	/	.	/	26	/	/
O=Nc1c2ccc[nH]c-2c2ccc([N+](=O)[O-])cc12	.	.	.	.	.	.
O=C(Nc1ccc(F)cc1)N(CCCN1CCOCC1)Cc1cc2cc3c(cc2[nH]c1=O)OCCO3	.	.	.	37.2	/	?
COc1ccc2nc3oc(C(=O)NCCCOC(C)C)cc3cc2c1	/	.	/	.	/	/
Cc1nc(C)c(CC(=O)N2CCOc3ccc(CN4CCOCC4)cc3C2)s1	/	/	/	/	.	.
CC[n+]1cccc(Br)c1	/	/	/	/	.	.
Cc1nc2ccc(C(=O)Nc3ccccc3Cl)cc2s1	/	117.9	/	50.2	/	/
COCCn1c(C)cc(C(=O)COC(=O)c2cc3c(s2)CCC3)c1C	.	94.8	.	30.3	.	.
SMILES	LASV entry inh	Shiga toxin inh	MARV entry inh	CHX counter	Vaccinia mCherry	Vaccinia Venus
CCN(Cc1ccccc1)C(=O)c1cc(COc2c(F)cccc2F)on1	?	.	.	13	?	.
O=C(N/N=C/c1ccc(-n2ccnc2)cc1)c1cccs1	.	85	?	45	.	.
COc1ccccc1CNc1ccc(N2CCCCC2)cc1	?	.	5.2µM	.	.	.
Cc1ccc(C(=O)Nc2nc(=O)n(C(=O)C3CC3)s2)cc1	.	.	.	15.8	.	.
CCOc1ccc(Oc2ccc(Cl)cc2N)cc1	/	28.6	/	24.4	.	.
COc1ccc(-n2nnc(-c3nsc(NC(=O)c4cccc(C)c4)n3)c2C)cc1OC	.	/	/	/	.	.
CCCCOc1ccc(CN2CCSCC2)cc1	/	42.1	/	29.5	/	/
CCC(C)N1C(=O)S/C(=C/c2ccc(N3CCOCC3)cc2C)C1=O (stereo not given)	?	87.0	.	56.0	.	.
O=C(NCCc1c[nH]c2ccccc12)Nc1ccccc1	?	.	.	24	/	/
CC(C)(C)N1C(=O)[C@H]2[C@H]3[C@H](O)[C@H](O)C/C(=N/OCc4ccccc4)[C@H]3CC[C@@H]2C1=O	/	/	.	/	/	/
O=C(CS(=O)c1ccc(C(F)(F)F)cc1[N+](=O)[O-])Oc1ccccc1 (stereo not given)	?	.	?	25	.	.
O=C(NNC(=O)c1ccc([N+](=O)[O-])o1)c1ccccc1	.	.	?	24.9	/	?
